# Screening results from PubChem.
# SIAE inh: human SIAE inhibitors, primary screen, biochemical, fluorescence polarization, FP-Rh probe, 1536-well HTS; Sialate O-acetylesterase (Homo sapiens), Q9HAT2; SIAE FP-Rh probe binding; inhibition, % at 9.66 µM; hit rate 0.69% among 370,000; AID 1053197, 2014;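 active means inhibition above a cutoff: mean of compounds within the control limits plus 3 SD of those, cut at about 17% in these data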;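 further: 0% = plate median of compound wells and 100% = probe without SIAE protein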
# Target sequence (Q9HAT2 whole entry, looked up): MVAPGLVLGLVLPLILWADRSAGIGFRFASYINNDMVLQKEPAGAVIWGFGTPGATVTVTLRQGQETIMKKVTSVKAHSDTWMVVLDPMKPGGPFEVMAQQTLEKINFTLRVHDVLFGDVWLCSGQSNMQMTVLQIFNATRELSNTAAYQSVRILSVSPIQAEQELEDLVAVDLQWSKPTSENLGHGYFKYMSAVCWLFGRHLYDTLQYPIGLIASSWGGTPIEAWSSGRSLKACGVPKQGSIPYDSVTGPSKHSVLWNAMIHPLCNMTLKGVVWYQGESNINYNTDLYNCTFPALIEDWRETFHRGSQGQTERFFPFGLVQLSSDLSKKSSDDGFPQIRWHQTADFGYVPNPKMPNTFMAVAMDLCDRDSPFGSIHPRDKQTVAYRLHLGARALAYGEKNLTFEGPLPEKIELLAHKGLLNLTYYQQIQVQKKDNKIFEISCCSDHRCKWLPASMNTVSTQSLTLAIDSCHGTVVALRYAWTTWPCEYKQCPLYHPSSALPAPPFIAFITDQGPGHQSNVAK
# PRMT1 FP inh: PRMT1 methyltransferase inhibitors, primary screen, biochemical, fluorescence polarization | Protein arginine N-methyltransferase 1 (Homo sapiens), Q99873 | recombinant PRMT1, activity-based probe fluorescence polarization | inhibition, % at 2.79 µM | hit rate 1.3% among 370,000;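 active means inhibition above about 21% made by adding two undisclosed values, limit read from the data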
# TCR-CD3 inh: inhibitors of human TCR-CD3 interaction, primary screen, biochemical, fluorescence, TAMRA-labeled TCR probe | T-cell receptor (TCR) | inhibition, % at 9.4 µM | hit rate 0.37% among 360,000; in the data active means inhibition above about 19%;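 further: recombinant mutant TCR 2C K166C tagged with TAMRA read by polarization; 0% = receptor in buffer alone and 100% = receptor with positive control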
# Fam108B inh: mouse Fam108B serine hydrolase inhibitors, primary screen, counter-screen for RBBP9 inhibitor project, biochemical, fluorescence polarization. recombinant Fam108B, FP-Rh probe fluorescence polarization. inhibition, % at 9.51 µM. hit rate 0.33% among 300,000. AID 1947, 2009;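 active means inhibition above the screen mean inhibition plus 3 SD, computed separately per campaign, cut at about 18% in these data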;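 further: inhibitors lower polarization as less probe binds the enzyme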
# PME-1 primary: PME-1 inhibitors via competitive probe labeling, primary screen, biochemical, fluorescence polarization, FP-Rh probe, HTS; Protein phosphatase methylesterase 1 (Homo sapiens), Q9Y570; recombinant PME-1; inhibition, % at 5.9 µM; hit rate 0.53% among 320,000;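 active means inhibition above the campaign mean of all compounds plus 3 SD, cut at about 26% in these data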;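 further: competitive labeling of PME-1 active site by serine hydrolase directed probe; 0% = PME-1 with DMSO and 100% = wells lacking PME-1 enzyme; inhibitors block probe labeling so polarization falls and inhibition rises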
# PAD4 inh: human PAD4 inhibitors, primary screen, biochemical, fluorescence polarization, 1536-well format; Protein-arginine deiminase type-4 (Homo sapiens), Q9UM07; recombinant PAD4, RCA probe fluorescence polarization; inhibition, % at 6.36 µM; hit rate 0.41% among 330,000; AID 485272, 2010;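 active means percent inhibition above a cutoff equal to the mean of all tested compounds plus 3 SD, cut at about 15% in these data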;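 further: 0% = PAD4 with RCA probe and DMSO and 100% = probe without PAD4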
# PRMT1 inh conf: PRMT1 methyltransferase inhibitors, confirmation, biochemical, fluorescence polarization, triplicate; shares compounds with PRMT1 FP inh; recombinant His-PRMT1, activity-based probe fluorescence polarization; inhibition, % at 2.79 µM; hit rate 42% among 3,300;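 active means mean inhibition across replicates above the hit cutoff derived for the earlier primary screen, cut at about 22% in these data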
# * = called active by the depositor; . = no result given. In the library only some 2.6% were active in any assay of this set; here they are far more common.
SMILES,SIAE inh,PRMT1 FP inh,TCR-CD3 inh,Fam108B inh,PME-1 primary,PAD4 inh,PRMT1 inh conf
O=C(NCc1ccccc1)Nc1ccccc1C(=O)N1CCCC1,-6,1,.,.,.,.,.
NC(=O)/C(=C/c1ccco1)C(N)=S,3,53*,5,6,-3,10,22*
COC(=O)[C@]12C[C@H](CC(=O)N3CCC(c4ccccc4)CC3)C(=O)N(Cc3ccco3)C1=C[C@H](C(C)(C)C)O[C@@H]2C,-1,3,.,.,.,.,.
CCOC(=O)[C@@]12CN(C(=O)OC(C)(C)C)CC=C1N(Cc1ccc(OC)cc1)C(=O)[C@H]2CC(=O)N1CCOCC1,0,-1,.,.,.,.,.
O=C(O)c1c[nH]n2c(=S)ncnc12,-2,2,4,.,.,.,.
COc1cc([N+](=O)[O-])c(OC)cc1Nc1ccccc1C(=O)O,-3,1,1,.,.,.,.
COc1ccccc1C(=O)NC1CCCCN(Cc2ccccc2C)C1=O (centres undefined),8,-1,.,.,.,.,.
CCNC(=O)N(C)[C@H]1C[C@H]2c3[nH]c4ccccc4c3CCN2C[C@H]1[C@H](C)O,3,5,1,.,.,.,.
Cc1nnc(N=c2ssnc2Cl)o1,10,49*,4,.,-5,-4,70*
COc1cccc(C2CC(=O)N3CN(c4cccc(Cl)c4C)CSC3=C2C#N)c1OC (centres undefined),7,29*,-6,2,-3,2,54*
CCCc1cn(-c2ccc3c(c2)[C@]2(CC(=O)N(C)C2c2ccccc2)C(=O)N3CC(C)C)nn1 (some centres undefined),4,0,.,.,.,.,.
Cc1cc(C)cc(N2C(=O)C=CC2=O)c1,-4,80*,1,.,.,.,96*
CCNc1ccc(Br)cc(C(=O)/C=C/c2c(Cl)cccc2Cl)c1=O,.,.,.,18,13,-7,.
Cc1nc2cc(-c3ccsc3-n3c(C)ccc3C)[nH]n2c(=O)c1Cl,5,25*,7,6,-5,-5,9
COc1ccc(C2C(C(=O)c3cccs3)=C(O)C(=O)N2c2nncs2)cc1 (centres undefined),4,75*,2,2,5,2,99*
Cc1ccc(-c2cccc(NC(=O)C3C(C(=O)O)[C@@H]4C=C[C@H]3C4)c2)o1 (some centres undefined),0,65*,10,-6,-4,-6,10
O=C1/C(=C/c2ccccn2)SC(=S)N1Nc1ncc(C(F)(F)F)cc1Cl,3,34*,1,.,.,.,19
O=C(Nc1cccc(Cl)c1)c1ccc2ncsc2c1,-24,32*,1,-5,-8,5,-2
N#CCc1c(C#N)c(N)nc(N2CCN(C=O)CC2)c1C#N,-3,35*,3,0,-12,-10,-3
Cc1ccc2c(c1)C(N1CCCC1=O)CC(c1ccco1)N2 (centres undefined),1,25*,1,-3,-6,-4,6
O=C(Nc1ccccc1)Nc1c(-c2ccc(F)cc2)nc2ncccn12,3,-4,.,.,.,.,.
O=C1CC(N2CCN(c3ccc(O)cc3)CC2)C(=O)N1Cc1cccs1 (centres undefined),9,49*,-2,0,2,-1,-1
CC(=O)N1CCc2cc(Br)c(S(=O)(=O)CCC(=O)N3CCN(c4ccccn4)CC3)cc21,3,4,.,.,.,.,.
Cc1cc(C)c2sc(C)[n+](CCCS(=O)(=O)[O-])c2c1,-3,51*,-8,1,-7,5,32*
O=C(/C=C\c1ccco1)Nc1ccc(N2CCN(C(=O)c3ccccc3)CC2)cc1,1,2,-2,1,0,3,.
SMILES,SIAE inh,PRMT1 FP inh,TCR-CD3 inh,Fam108B inh,PME-1 primary,PAD4 inh,PRMT1 inh conf
O=C1/C(=C/c2ccccc2O)SC(=S)N1Cc1cccnc1,-10,55*,-1,-5,-4,-1,35*
CCCN1C(=O)/C(=C/c2ccc(C)o2)NC1=S,.,.,.,3,1,-5,.
O=C(c1ccccc1)c1ccccc1N1C(=O)C=CC1=O,-8,85*,-3,0,3,3,97*
CCCc1cc(=O)[nH]c(SCC(=O)Nc2ccc3ccccc3c2)n1,-5,3,0,.,.,-7,.
CC1OC23CCCCC2C(C#N)(C(=N)O3)C1(C#N)C#N (centres undefined),5,7,-3,-4,-2,3,.
CCc1cc2c(=O)n(Cc3ccco3)c(SCc3c(C)noc3C)nc2s1,7,53*,-6,0,0,-1,8
O=S(=O)(c1ccccc1Br)N(Cc1cn(CC2CCCCC2)nn1)C1CC1,-2,-2,.,.,.,.,.
CCCCN(C(=O)CCC(=O)O)C1CC(=O)N(c2ccc(OCCC)cc2)C1=O (centres undefined),-4,2,-10,-1,3,-2,.
Cc1ccc(S(=O)(=O)Nc2ccc(Nc3ccccc3)cc2)cc1,16,6,-13,7,8,-1,.
Oc1ccc(C(=S)N2CCN(Cc3ccccc3)CC2)cc1,0,38*,3,5,0,-1,54*
CC(=O)NCCN=Cc1sc2ccccc2c1O,-7,40*,-5,2,-3,4,30*
O=C(NCCF)C1Nc2ccc(OC(F)(F)F)cc2C2C=CCC12 (centres undefined),5,29*,1,-1,7,-5,-1
C#CCCN([C@@H](CC(C)C)C(=O)OC)S(=O)(=O)c1ccc(F)cc1Br,-2,0,.,.,.,.,.
COc1ccc(NC(=O)C2CC(=O)n3cnnc3S2)cc1 (centres undefined),5,74*,10,-3,-5,0,79*
Cc1cccc(S(=O)(=O)C(C#N)c2nc3ccccc3nc2N2CCCC2)c1 (centres undefined),-12,25*,-2,3,7,-9,5
COc1ccc(S[C@]2(C(=O)N3CCCC3)CC(=O)N(C(=O)CCc3ccccc3)[C@@H]2c2ccc(OC)cc2)cc1,-8,10,.,.,.,.,.
CC(=O)Nc1ccc(NC(=O)CSc2nnc(-c3cccs3)o2)cc1,0,1,.,.,.,.,.
COc1ccccc1C(=O)N1CCN(C(=O)[C@@H](Cc2ccccc2)NC(=O)[C@H]2O[C@@H](n3cnc(C(N)=O)n3)[C@H](O)[C@@H]2O)CC1,11,6,1,.,.,.,.
Cc1cc2nc(NCCCO)n(CC(=O)c3cc(C(C)(C)C)c(O)c(C(C)(C)C)c3)c2cc1C,9,3,-1,2,5,-2,.
Cn1c(CNc2ccccc2F)nc2ccccc21,2,-3,.,.,.,.,.
